Measurements: the supplement of paper PMC6555819

These sequences were tested on VDR:RXRa (NR concentration 270 nM, RXRa partner concentration 90 nM) (assay: PBM binding z-score (relative to random genomic background probes); higher = stronger binding; sequences stand for … in GC…GCGATTGACAGCGTAGAATGAAGG).
Method: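 Protein-binding microarray (Agilent 4x180K custom design, double-stranded 60-nt probes: 5' GC cap, 34-nt variable region, 24-nt constant primer region; full probe sequence given). Purified or IVT nuclear receptor:RXRα heterodimers (3:1 NR:RXRα, mostly 270:90 nM) or homodimers were incubated for 1 h in PBS with 2% milk and no ligand, then detected with Alexa488 antibodies. Fluorescence from o1-orientation probes (~5 replicates averaged) was converted to z-scores against 500 random hg19 background probes. Variable regions are seed direct-repeat (DR0–DR5) sites, all their single-nucleotide variants and half-site ablations.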

| Sequence | PBM binding z-score |
| --- | --- |
| CAGTCTAGGTCAGGGCCAGTATAGGAGGAACGTT | 0.403 |
| GCTGCTAGGGCAGGTTGGTCAGCTAACGGGTACG | -0.775 |
| AGAACGAGGGAACGCTGAGTTGATAGCAGAGTAG | -0.0908 |
| AGTCAAAGATCATCTAGGTAACGTAAGATATGCT | 0.0146 |
| GCTCGGAGGACAAGGTCAGAGGTTTGTCCGTAGA | 1.81 |
| CCTGCCAGGTCATGGTCAGCTAATCTACAGTATG | 2.65 |
| TCTATTAGTTGATTAGGACAACCGAAACAGCGGA | 1.12 |
| CGTTAAAGTTCAAGGTAACGTAACAGAAAGCAGC | 3.02 |
| CGTCCAAGGTCAGCAGGTCAGTGACAGCGACGTG | 4.1 |
| CCTACTGGGCCAAAGGTAATTGATTCCAATGCTC | -0.387 |
| CCTTACGGGTCACTGACAGTTTATAGCATTTGGA | 4.21 |
| GCCTATAGGTAATACAAGGTGAAAGTCCGATTGT | 0.256 |
| TCTAGCAGGCCAGAGGGCCACTCAAGAGGTACGG | -0.505 |
| ACTTACGGGTCAACGAGGTTATGGCACGCGTATA | 7.66 |
| CGTCCAAGGTCAGAGAGGTCAGAGAATGCCGAGT | 7.59 |
| CGAATTAGGTCATTGACAGGACAGTGAATAGTAA | 2.3 |
| CAAACTAGGTCCAAGGTCAAAGTCGAGCCAACCA | 4.04 |
| ATATGTAGGTTATCGGGTCATTCGGTTTGCGCAT | 5.19 |
| TCTCGGAGGACACGAAAGTTCAGAGCTCGACATC | 2.25 |
| CCTCGGAGGACAGCAGGTCAGAGCTGTCCGCTTT | -0.115 |

| Sequence | PBM binding z-score |
| --- | --- |
| TCGTGTAGGTTACCAATGGGGCATTCAGCTTTCT | 0.608 |
| CAGCCTAGGTCACGGCCAGTATAGGAGGAACGTT | 2.68 |
| TAGCCTACGTCATTCAGGGGCCAGTATAGAAAGC | -0.219 |
| GCTAGCAGGCCATTTGGGTCACTCAGTGACGGGC | 0.711 |
| ACAGACAGGTGCTGAAGGTAACTCAGGCTATCAT | -0.264 |
| AGCTCTAGGTAAAGATAGTTCAGTGAATGCAAAT | 0.921 |
| GCGACTGGGGCATCAGCAGGTTACCATGACTTAA | -0.443 |
| CCTCGGAGGACAGAAGGTCACAGCTGTCCGCTTT | 2.64 |
| ACTAGCAGGCCAAGTTCGGGTCACTCAAACAAAG | 2.43 |
| CAAACTAGGTCACAGAGGTCAAAGTCCGTGCGTA | 8.16 |
| ACATGTAGGTTACATCCGGGTCATTCAGGCTATG | 4.11 |
| ACTATTAGTTGAGAGGAGGGCAACCGATAGGTTG | 0.152 |
| CCTCGGAGGACAGAAGGTCTGAGCTGTCCGCTTT | -0.624 |
| TTACCAAGGTGAGCTGCGGTCGTTGATCCAACTC | 0.235 |
| CCAGACTGGTGAGAAGGTAACTCAGCCTCGATTA | -0.455 |
| CCGACTGGGGCAAAGGTTATCATACTCAGTACGA | 1.46 |
| TCTGCTCGGTCAGTTGGTCAGCTAACGAGCTGCC | -0.549 |
| CCTCGGAGGACAGAAGGTCAGACCTGTCCGCTTT | 1.05 |
| TCAGACAGGTGAATGTAACTCAGGTACGCAGTCG | 0.512 |
| ACTAGCAGGCCAAGTGTGGGTCACTCAAACAAAG | 0.53 |
